Reference: PubChem BioAssay (EPA / NIEHS)
Where a structure was tested more than once in an assay, its records may differ in their call. Active and inactive are the calls of the source. Rule for the calls: active = hit-call score of the fitted dose curve at least 0.9, where 1 is the maximum; inactive = score below 0.9.

Key:
[1] = read-out: Interleukin-1 alpha (IL1a), IL1A (gene 3552); assay: BSK_KF3CT_IL1a: BioMAP Diversity Plus: KF3CT Assay for Interleukin-1 alpha (IL1a) Biomarker Activity (AID 2283070); conditions: primary human keratinocytes with fibroblasts; actives raise or lower the signal
Outline: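 Human keratinocyte plus foreskin fibroblast primary co-culture, sampled 24 h after chemical dosing. IL-1a measured by ELISA; responses fitted bidirectionally against DMSO baseline (negative control), so gain or loss of signal both count.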

[2] = read-out: TIMP metallopeptidase inhibitor 2 (TIMP2), TIMP2 (gene 7077); assay: BSK_KF3CT_TIMP2: BioMAP Diversity Plus: KF3CT Assay for TIMP metallopeptidase inhibitor 2 (TIMP2) Biomarker Activity (AID 2283071); conditions: primary human keratinocytes with fibroblasts; actives raise or lower the signal
Outline: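 Human primary keratinocyte/foreskin fibroblast co-culture dosed with chemical and sampled at 24 h. TIMP-2 levels quantified by ELISA; bidirectional fitting against DMSO negative control as baseline.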

[3] = read-out: Transforming growth factor beta 1 (TGFb1), TGFB1 (gene 7040); assay: BSK_KF3CT_TGFb1: BioMAP Diversity Plus: KF3CT Assay for Transforming growth factor beta 1 (TGFb1) Biomarker Activity (AID 2283072); conditions: primary human keratinocytes with fibroblasts; actives raise or lower the signal
Outline: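 Human keratinocyte plus foreskin fibroblast primary co-culture, dosed with chemical for 24 h. TGF-b1 quantified by ELISA. Activity fitted bidirectionally against DMSO negative control as baseline.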

[4] = read-out: C-C motif chemokine 2 (Homo sapiens) (UniProt P13500); assay: BSK_KF3CT_MCP1: BioMAP Diversity Plus: KF3CT Assay for Monocyte Chemoattractant Protein 1 (MCP1/CCL2) Biomarker Activity (AID 2283073); conditions: primary human keratinocytes with fibroblasts; actives raise or lower the signal
Outline: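 ELISA read-out of MCP-1, 24 h post-dose, in primary human skin keratinocytes co-cultured with fibroblasts. Parallel SRB staining monitors cytotoxicity; changes fitted both directions relative to DMSO.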

[5] = read-out: Matrix Metallopeptidase 9 (MMP9), MMP9 (gene 4318); assay: BSK_KF3CT_MMP9: BioMAP Diversity Plus: KF3CT Assay for Matrix Metallopeptidase 9 (MMP9) Biomarker Activity (AID 2283074); conditions: primary human keratinocytes with fibroblasts; actives raise or lower the signal;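 for AC50: MMP9 protein level quantified by ELISA in the co-culture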
Outline: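 Keratinocyte plus foreskin fibroblast human primary skin co-culture was dosed with chemical and MMP-9 was quantified by ELISA 24 h later. Bidirectional curve fitting used DMSO as negative control and activity baseline.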

[6] = read-out: urokinase plasminogen activator (uPA), PLAU (gene 5328); assay: BSK_KF3CT_uPA: BioMAP Diversity Plus: KF3CT Assay for urokinase plasminogen activator (uPA) Biomarker Activity (AID 2283075); conditions: primary human keratinocytes with fibroblasts; actives raise or lower the signal
Outline: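 Human keratinocyte plus foreskin fibroblast primary co-culture exposed to chemical for 24 h. uPA levels were quantified by ELISA, and activity was fitted bidirectionally against a DMSO negative-control baseline.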

CD40, CD40 (gene 958) [7] = assay: BSK_LPS_CD40: BioMAP Diversity Plus: LPS Assay for CD40 Biomarker Activity (AID 2283076); conditions: primary human HUVEC with PBMC; actives raise or lower the signal
Outline: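 In the LPS system of human endothelial cells with peripheral blood mononuclear cells, CD40 levels were read by ELISA 24 h post-treatment. Signal changes in either direction were fitted against the DMSO baseline, with parallel SRB protein staining.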

[8] = read-out: E-selectin (Homo sapiens) (UniProt P16581); assay: BSK_LPS_Eselectin: BioMAP Diversity Plus: LPS Assay for Eselectin Biomarker Activity (AID 2283077); conditions: primary human HUVEC with PBMC; actives raise or lower the signal
Outline: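 E-selectin ELISA on LPS-stimulated endothelial cell/PBMC co-cultures, read 24 h post-treatment; gains and losses fitted against DMSO. Parallel SRB staining (0.1% SRB after 10% TCA fixation, 560 nm) flags overt cytotoxicity.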

[9] = read-out: Interleukin-8 (IL8), CXCL8 (gene 3576); assay: BSK_LPS_IL8: BioMAP Diversity Plus: LPS Assay for Interleukin-8 (IL8) Biomarker Activity (AID 2283078); conditions: primary human HUVEC with PBMC; actives raise or lower the signal
Outline: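 ELISA read-out of IL-8 after 24 h chemical treatment of LPS-activated endothelial/PBMC human primary co-cultures. Changes either up or down relative to DMSO; overt cytotoxicity checked by sulforhodamine B staining in parallel wells.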

[10] = BSK_LPS_SRB: Viability Assessment in the BioMAP Diversity Plus: LPS Assay (AID 2283079); conditions: primary human HUVEC with PBMC;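 note: total protein by sulforhodamine B absorbance as a cytotoxicity measure; measured one day after compound addition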
Outline: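 SRB viability endpoint: cells fixed with 10% TCA, stained with 0.1% SRB, read at 560 nm, 24 h post-dose. HUVEC/PBMC co-culture; signal change in either direction scored relative to DMSO.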

[11] = read-out: Interleukin-1 alpha (IL1a), IL1A (gene 3552); assay: BSK_LPS_IL1a: BioMAP Diversity Plus: LPS Assay for Interleukin-1 alpha (IL1a) Biomarker Activity (AID 2283080); conditions: primary human HUVEC with PBMC; actives raise or lower the signal
Outline: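 Readout is IL-1a level by ELISA, 24 h post-dose, fitted as gain or loss relative to DMSO. System: LPS-activated human primary co-culture of vascular endothelium and peripheral blood mononuclear cells, with parallel SRB total-protein cytotoxicity.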

[12] = read-out: Monocyte Chemoattractant Protein-1 (MCP1), CCL2 (gene 6347); assay: BSK_LPS_MCP1: BioMAP Diversity Plus: LPS Assay for Monocyte Chemoattractant Protein-1 (MCP1) Biomarker Activity (AID 2283081); conditions: primary human HUVEC with PBMC; actives raise or lower the signal;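 for AC50: secreted MCP-1 protein quantified by ELISA in culture supernatant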
Outline: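 Secreted MCP-1 read by ELISA at 24 h post-dosing in an LPS-activated co-culture of endothelial cells with peripheral blood mononuclear cells. Fits run in both directions, DMSO as baseline; parallel SRB staining tracks overt cytotoxicity.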

[13] = BSK_LPS_PGE2: BioMAP Diversity Plus: LPS Assay for Prostaglandin E2 (PGE2) Biomarker Activity (AID 2283082); conditions: primary human HUVEC with PBMC; actives raise or lower the signal
Outline: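 HUVEC plus PBMC co-culture stimulated with LPS; secreted PGE2 quantified by ELISA 24 h after chemical dosing. Activity fitted bidirectionally against DMSO as negative control and baseline; parallel SRB total-protein staining served as cytotoxicity check.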

[14] = read-out: Macrophage colony-stimulating factor (MCSF), CSF1 (gene 1435); assay: BSK_LPS_MCSF: BioMAP Diversity Plus: LPS Assay for Macrophage colony-stimulating factor (MCSF) Biomarker Activity (AID 2283083); conditions: primary human HUVEC with PBMC; actives raise or lower the signal
Outline: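 Bidirectional fitting against DMSO was applied to M-CSF levels read by ELISA at 24 h post-dose. The system pairs human umbilical vein endothelium with peripheral blood mononuclear cells; parallel SRB staining tracked cytotoxicity.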

[15] = read-out: Tissue Factor, F3 (gene 2152); assay: BSK_LPS_TissueFactor: BioMAP Diversity Plus: LPS Assay for Tissue Factor Biomarker Activity (AID 2283084); conditions: primary human HUVEC with PBMC; actives raise or lower the signal
Outline: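 Compound was added to an endothelial cell/PBMC co-culture, and after 24 h tissue factor (CD142) was read by ELISA. Gain or loss of signal was fitted against a DMSO baseline, and parallel SRB staining (560 nm) tracked overt cytotoxicity.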

[16] = read-out: Tumor necrosis factor (Homo sapiens) (UniProt P01375); assay: BSK_LPS_TNFa: BioMAP Diversity Plus: LPS Assay for Tumour Necrosis Factor alpha (TNFa) Biomarker Activity (AID 2283085); conditions: primary human HUVEC with PBMC; actives raise or lower the signal
Outline: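 Human umbilical vein endothelial cells co-cultured with PBMC were exposed to test chemical and TNFa measured by ELISA 24 h after dosing. Bidirectional curve fitting was done relative to DMSO as negative control and baseline.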

[17] = read-out: Vascular cell adhesion molecule 1 (VCAM1), VCAM1 (gene 7412); assay: BSK_LPS_VCAM1: BioMAP Diversity Plus: LPS Assay for Vascular cell adhesion molecule 1 (VCAM1) Biomarker Activity (AID 2283086); conditions: primary human HUVEC with PBMC; actives raise or lower the signal
Outline: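 Human umbilical vein endothelial cells co-cultured with peripheral blood mononuclear cells under LPS stimulation were exposed to test chemical for 24 h. VCAM-1 levels were then measured by ELISA, with bidirectional curve fitting relative to DMSO as negative control and baseline.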

CD38, CD38 (gene 952) = assay: BSK_SAg_CD38: BioMAP Diversity Plus: SAg Assay for CD38 Biomarker Activity (AID 2283087); conditions: primary human HUVEC with PBMC; actives raise or lower the signal
Outline: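 Fluorescence ELISA of cell-surface CD38 served as the read-out, with either increase or decrease fitted against DMSO controls. Cells were a human umbilical vein endothelium plus PBMC co-culture under SEB/TSST-1 stimulation, measured 24 h after dosing.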

CD40, CD40 (gene 958) [18] = assay: BSK_SAg_CD40: BioMAP Diversity Plus: SAg Assay for CD40 Biomarker Activity (AID 2283088); conditions: primary human HUVEC with PBMC; actives raise or lower the signal
Outline: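 CD40 is measured by fluorescence ELISA in an endothelial/PBMC primary human co-culture at 24 h post-dose. Fitting is bidirectional, DMSO baseline. Parallel SRB staining (560 nm) flags cytotoxicity.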

CD69, CD69 (gene 969) = assay: BSK_SAg_CD69: BioMAP Diversity Plus: SAg Assay for CD69 Biomarker Activity (AID 2283089); conditions: primary human HUVEC with PBMC; actives raise or lower the signal
Outline: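 Primary human vascular co-culture (umbilical vein endothelium with peripheral blood mononuclear cells) exposed to test chemical for 24 h. CD69 levels quantified by fluorescence ELISA; DMSO served as negative control for bidirectional fitting.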

Measured: AC50

Sequence of E-selectin (Homo sapiens) (P16581 whole entry, looked up): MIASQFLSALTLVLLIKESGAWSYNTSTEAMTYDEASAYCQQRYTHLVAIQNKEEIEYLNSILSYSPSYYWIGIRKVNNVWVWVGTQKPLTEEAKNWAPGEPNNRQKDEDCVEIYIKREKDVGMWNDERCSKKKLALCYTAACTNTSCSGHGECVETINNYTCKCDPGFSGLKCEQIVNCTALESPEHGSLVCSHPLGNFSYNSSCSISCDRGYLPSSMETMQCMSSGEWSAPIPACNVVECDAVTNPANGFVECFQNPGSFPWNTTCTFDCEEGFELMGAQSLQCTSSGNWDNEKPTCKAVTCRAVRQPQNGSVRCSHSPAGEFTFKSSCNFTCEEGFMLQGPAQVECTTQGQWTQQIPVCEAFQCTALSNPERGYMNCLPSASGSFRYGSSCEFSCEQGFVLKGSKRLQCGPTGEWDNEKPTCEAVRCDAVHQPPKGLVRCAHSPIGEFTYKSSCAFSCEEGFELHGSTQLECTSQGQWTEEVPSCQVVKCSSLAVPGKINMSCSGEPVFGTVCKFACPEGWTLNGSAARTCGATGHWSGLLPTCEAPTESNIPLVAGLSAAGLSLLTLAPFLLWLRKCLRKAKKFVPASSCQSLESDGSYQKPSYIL
Sequence of Tumor necrosis factor (Homo sapiens) (P01375 whole entry, looked up): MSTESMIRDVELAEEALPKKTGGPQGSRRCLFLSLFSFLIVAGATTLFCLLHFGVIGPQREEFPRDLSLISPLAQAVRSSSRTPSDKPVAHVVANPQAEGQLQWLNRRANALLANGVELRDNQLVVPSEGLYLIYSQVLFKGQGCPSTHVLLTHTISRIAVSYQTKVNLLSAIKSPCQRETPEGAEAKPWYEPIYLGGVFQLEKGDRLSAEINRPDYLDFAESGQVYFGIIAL

C=CC(=O)OCC(CC)(COC(=O)C=C)COC(=O)C=C
inactive: [9] | [13] | [16]
active: [1] 2.16 µM | [2] 5.38 µM | [3] 2.37 µM | [4] 2.35 µM | [5] 2.34 µM | [6] 3.11 µM | CD40, CD40 (gene 958) [7] 1.35 µM | [8] 2.93 µM | [10] 2.43 µM | [11] 1.46 µM | [12] 3.29 µM | [14] 1.91 µM | [15] 2.29 µM | [17] 2.79 µM | CD38, CD38 (gene 952) 1.78 µM | CD40, CD40 (gene 958) [18] 2.12 µM

O=C(O)C(F)(F)OC(F)(F)C(F)(F)OC(F)(F)F
active: [1] 47.7 µM
inactive: [1] | [4] | [5] | [6] | CD40, CD40 (gene 958) [7] | [8] | [9] | [10] | [11] | [12] | [13] | [14] | [15] | [16] | [17] | CD38, CD38 (gene 952) | CD40, CD40 (gene 958) [18] | CD69, CD69 (gene 969)

O=P(OCC(Br)CBr)(OCC(Br)CBr)OCC(Br)CBr (stereo not drawn)
active: [5] 21.1 µM
inactive: all other assays above
